Consider 40 sequences from the supplement of paper PMC6555819.

The first test concerns PPARa:RXRa (NR concentration 270 nM, RXRa partner concentration 90 nM). Description: PBM binding z-score (relative to random genomic background probes); higher = stronger binding; sequences stand for … in GC…GCGATTGACAGCGTAGAATGAAGG
The procedure, abridged: (§1)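 Scanned fluorescence from custom Agilent 4×180K protein-binding microarrays was regression-normalized. Binding z-scores use random background probes as reference. Ligand-free nuclear receptor dimers were incubated on the arrays for 1 h and detected with antibodies against each partner (one per run).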
As to ATCTCTAGGTAAAGATAGTTCTGTGAATGCAAAT, the PBM binding z-score came out at 0.344.
Take CGTCCAGGGTCAGAGAGGTCAGTGAATGCCGAGT: the PBM binding z-score turned out to be 4.87.
The sequence TCTAGTTGGTCACGGAGGTCACACCCGACGGGTA displayed a PBM binding z-score of 3.73.
In turn, TCATATAGGTAAATGCTAAGTGAAAGTCCGATCT came in with a PBM binding z-score of 1.17.
In the case of TCTGCTAGGTCAGCTGGTCAGCTAACGAGCTGCC, the PBM binding z-score was found to be 1.95.
In turn, CTACCAAGGTGAACAAGGGCGTTGATTACTATTC registered a PBM binding z-score of 1.39.
Turning to AGTCAAAGTTCAAGACGAGGTAACGTAAAGCACG, the PBM binding z-score is 4.72.
Same read-out and setting: as for GCTGCTAGGTCAGGTTGATCAGCTAACGGGTACG, the figure is 1.47; as for CCTTACGGGTCAAGGTTTTAGCACGGGTGGTACG, 4.56; as for TGAATGAGGTTATGAGATCAGGGAACGTTGCAAA, 3.11.
In the case of AGAACGAGGGCACGCTGAGTTCATAGCAGAGTAG, the PBM binding z-score came to 3.12.
Consider AGTCAAAGTTCACTAGGTAACCTAAGATTCAGCT, for which the PBM binding z-score was found to be 4.71.
In turn, GTACCAAGGTGAATAGGTCGTGGATGAGTAGGCG had a PBM binding z-score of 2.47.
On the same count and under the same terms, the figure for CTCCAAAGGTCGTGCTCAGGTGAGTATACCAAAC is 5.08.
Same read-out and setting: as for TGATATAGGTAAACAGGTGAAAGTCCGTAAGTTA, the figure is 2.37.
The sequence TCTATTAGTAGATTAGGGCAACCGAAACAGCGGA gave a PBM binding z-score of 0.659.
On the same count and under the same terms, as for CGTCCAAGGTCATAGGAGGTCAGTGAGGACAGAT, the figure is 5.86; as for TCTCGGAGGACACGGAAGGTCAGAGCTCGACATC, 2.04.

For another test, the system named is PPARg:RXRa (NR concentration 180 nM, RXRa partner concentration 90 nM). Described as above. The gist of the method:
as §1
For TGAATGAGGTTAAAGATCTGGGAACGTGGCGTCG, the PBM binding z-score was 2.7.
Turning to CTCGCAAGGTCGGTTGAGGTGAGTATACGGATAA, the PBM binding z-score is -0.0433.
Consider CCACACAGGTGAAAGGTAACTCAGTCTGGTACGC, for which the PBM binding z-score is 5.45.
Consider CCTACTGCGCCAAGGTCATTGATCAGTCAAAGCA, for which the PBM binding z-score worked out at 0.507.
With TCTATTAGTTGAAGTGCAACCGACGAGTCCGTTT, the PBM binding z-score is -0.119.
AGAACGAGGGCAATGAGTAGATAGCACGGGTGGC registered a PBM binding z-score of 1.6.
TTGCCAAGGTGAAGGTCGTTGATCCCTCTGTAGA came in with a PBM binding z-score of 0.85.
On the same count and under the same terms, the figure for TCTAGTTGGTCACGGAGGTCACACACGACGGGTA is 3.79; for ACAGACAGGTTAGTGAAGGTAACTCAGCTGGACG it is 0.68; for GCGATTGGGGCAAAGCAGGTTACCATAAGGTTGG it is 0.77.
Still for that read-out and setting: as for ATCTCTAGGTAAGACTCCGTTCAGTGAAGAACGC, the figure is 0.087.
Regarding CCGACTGGGCCACGAAAGGTCATTGATTCAGTGA, the PBM binding z-score was determined as 3.41.
The sequence AATACAGGGTCATTGTAGGCCAGAGTACGCACAG registered a PBM binding z-score of 6.15.
TTACCAAGGTGAGCTGAGGTCGTGGATCCAACTC: the PBM binding z-score was 0.337.
Still for that read-out and setting: as for TCTATTAGTTGATTAGGGCAACCGCAACAGCGGA, the figure is 0.368.
With AGTCAAAGTTCATCTAGGTAACCTAAGATATGCT, the PBM binding z-score came to 6.33.
Regarding TCAGACAGGTGAAGGTAACGCAGGTACGCAGTCG, the PBM binding z-score was 0.779.
For AGAATGAGGTTATATGTAGATCAGGGAAGAAAGT, the PBM binding z-score is 2.33.
GCTCGGAGGACAAGGTCAGAGATTTGTCCGTAGA showed a PBM binding z-score of 0.719.
The sequence TCTGCTAGGTCAGTTGGTCAGGTAACGAGCTGCC showed a PBM binding z-score of 0.452.
In turn, CCTCGGAGGACTACAGGAGGTCAGAGCTGCCAGA gave a PBM binding z-score of 0.238.
The same measure, in the same setting: as for GGAACGACGGCAAGTTGATAGCAGAGTTTGATGG, the figure is 0.538.
For the sequence ATCTCTAGGTAAAGATAGTTCTGTGAATGCAAAT, the PBM binding z-score was 0.505.
Same read-out and setting: as for CGTCCAGGGTCAGAGAGGTCAGTGAATGCCGAGT, the figure is 3.32; as for TCTAGTTGGTCACGGAGGTCACACCCGACGGGTA, 3.54; as for TCATATAGGTAAATGCTAAGTGAAAGTCCGATCT, 0.762.
Same read-out and setting: the figure for TCTGCTAGGTCAGCTGGTCAGCTAACGAGCTGCC is 0.828.
In the case of CTACCAAGGTGAACAAGGGCGTTGATTACTATTC, the PBM binding z-score worked out at 0.678.
Turning to AGTCAAAGTTCAAGACGAGGTAACGTAAAGCACG, the PBM binding z-score is 6.2.
Regarding GCTGCTAGGTCAGGTTGATCAGCTAACGGGTACG, the PBM binding z-score worked out at 0.663.
Regarding CCTTACGGGTCAAGGTTTTAGCACGGGTGGTACG, the PBM binding z-score stood at 4.23.
The sequence TGAATGAGGTTATGAGATCAGGGAACGTTGCAAA returned a PBM binding z-score of 1.64.
The sequence AGAACGAGGGCACGCTGAGTTCATAGCAGAGTAG yielded a PBM binding z-score of 2.52.
Consider AGTCAAAGTTCACTAGGTAACCTAAGATTCAGCT, for which the PBM binding z-score turned out to be 7.18.
Still for that read-out and setting: as for GTACCAAGGTGAATAGGTCGTGGATGAGTAGGCG, the figure is 1.85.
On the same count and under the same terms, as for CTCCAAAGGTCGTGCTCAGGTGAGTATACCAAAC, the figure is 3.62; as for TGATATAGGTAAACAGGTGAAAGTCCGTAAGTTA, 3.95; as for TCTATTAGTAGATTAGGGCAACCGAAACAGCGGA, 0.254.
CGTCCAAGGTCATAGGAGGTCAGTGAGGACAGAT: the PBM binding z-score was 5.58.
Consider TCTCGGAGGACACGGAAGGTCAGAGCTCGACATC, for which the PBM binding z-score amounted to 0.365.
